This is a sample that favours compounds with a hit; in the whole collection about 1.7% have one here.
PTPN22 act: increases human PTPN22 phosphatase activity. AID 697. actives 0.11% (n = 96,000). Q9Y2R2. activation, % at 2 µM. recombinant LYP, DiFMUP fluorescence; 0 = plate median, 100 = signal doubled;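 active = activation at 2 µM above a set limit, the mean plus 5 SD, cut at about 37% in these data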
PLK1 PBD inh: inhibitors of human Plk1 polo box domain binding | P53350 | Plk1 PBD phosphopeptide binding, fluorescence polarization | inhibition, %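 (tested at about 20 µM)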 | actives 0.13% (n = 97,000) | AID 693; in the data active = inhibition above about 34%, passing the limit was not always enough
LYP inh 2: inhibitors of human LYP (PTPN22) phosphatase | recombinant LYP catalytic domain, DiFMUP fluorescence | inhibition, % at 2 µM | actives 0.21% (n = 96,000) | AID 640;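 active = inhibition at 2 µM at or above a set limit, the screen mean plus 3 SD, cut at about 24% in these data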;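 note: 0% = DMSO with enzyme and 100% = enzyme fully blocked by orthovanadate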
PLK1 inh: inhibitors of human PLK1 kinase; recombinant PLK1 kinase, TR-FRET peptide phosphorylation; inhibition, % at 10 µM; P53350; actives 0.53% (n = 97,000); AID 619;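 active = inhibition of 50% or more in the single-concentration screen; inactive = inhibition below 50%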;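 note: 0% = DMSO max control and 100% = H-89 dihydrochloride min control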
FAK inh: inhibitors of human focal adhesion kinase | AID 727 | inhibition, %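 (tested at 7 µM)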 | actives 0.84% (n = 97,000) | biochemical FAK kinase activity assay | Q05397; in the data active = inhibition above about 19%;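 note: 0% = DMSO and 100% = reference compound high control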
EphB4 antag: blocks human EphB4 binding to ephrin-B2 | P54760 | EphB4 LBD / TNYL-RAW-Alexa532 peptide, fluorescence polarization | inhibition, % at 7 µM | actives 0.15% (n = 97,000);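 active = inhibition above the screen-wide mean inhibition plus 3 SD, cut at about 15% in these data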;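 note: 0% = DMSO wells and 100% = excess unlabeled TNYL-RAW peptide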
* = called active by the depositor; / = not tested or not shown; [ ] = another dose, or the depositor's remark.

SMILES | PTPN22 act | PLK1 PBD inh | LYP inh 2 | PLK1 inh | FAK inh | EphB4 antag
O=C(C1CC1)N1CCc2cc(S(=O)(=O)N3CCOCC3)ccc21 | -6.0 | 15.8 | 3.7 | 68.6* | -4.3 | 0.2
COCCn1c(C)c(C(=O)O)sc1=S | 7.5 | -28.2 | -3.6 | 0.9 | 0.0 | 7.2
CCOC(=O)N1CCC(NC(=O)C2CCN(C(=O)N3CCOc4ccccc43)CC2)CC1 | 2.4 | 17.8 | 0.6 | 54.5* | -1.4 | 4.7
CCn1ncc(Br)c1C(=O)Nc1ccccc1C(=O)OC | -7.0 | -1.8 | 4.6 | -8.6 | 53.1* | 5.8
COc1ccc(NC(=O)CSc2ccc3c4c(cccc24)C(=O)c2ccccc2-3)cc1 | -22.0 | -21.4 | 25.5* | -16.2 | 3.7 | 7.8
O=C(CSc1ncn[nH]1)Nc1ccccc1-c1ccccc1 | 11.2 | 20.4 | -7.1 | -8.1 | -4.2 | 0.8
O=C(CSc1ncn[nH]1)Nc1nnc(-c2ccccc2)s1 | / | 9.3 | / | 62.6* | -4.0 | 0.2
CCCc1nnc(SCc2ccc(C(=O)OC)o2)n1N | -14.3 | 12.7 | 13.2 | -7.3 | -2.7 | 39.2*[fluorescence artefact?]
S=c1sc2c(N3CCOCC3)ncnc2n1-c1ccccc1 | / | 21.1 | / | 61.6* | -3.5 | 0.0
CCS(=O)(=O)NCCc1cc2ccc(C)cc2[nH]c1=O | -2.8 | 14.9 | -0.3 | -14.0 | 5.4 | 4.6
C=CCn1c(CNC(=O)CCC)nc2ccccc21 | -8.4 | 15.1 | 9.6 | -4.5 | 2.5 | 1.4
CCOC(=O)c1c(N2C(=O)Nc3cc(Cl)c(Cl)cc3N2O)sc2c1CCCCC2 | -30.0 | 8.1 | 32.2* | -19.7 | 17.6 | 1.2
O=C(OCc1ccc(Cl)cc1)c1ccccc1C(=O)c1ccccc1 | -4.6 | 16.8 | 5.0 | -15.3 | 5.3 | 0.9
Clc1ccc(CN2CCN(c3ncnc4scc(-c5cccs5)c34)CC2)cc1 | 0.1 | 0.1 | 3.2 | 62.2* | 1.0 | -1.1
CC(OC(=O)c1ccco1)C(=O)NC1CCCCC1 (centres undefined) | -30.0 | -5.6 | 28.2* | -11.9 | -2.2 | 7.1
Cc1ccc(Nc2cnn(C34CC5CC(CC(CC(=O)O)(C5)C3)C4)c(=O)c2Cl)cc1 | 3.5 | 9.2 | -0.1 | -6.1 | -4.0 | 51.6*
CCNC(=S)NNC(=O)c1cccn(Cc2ccc(Cl)cc2)c1=O | -41.0 | -29.3 | 42.4* | -6.4 | -0.2 | 1.5
CCc1cc(=O)oc2cc(OCC(=O)O)c(Cl)cc12 | 7.3 | 15.8 | -11.9 | -9.7 | -0.8 | -1.2
S=c1[nH]nc(C23CC4CC(CC(C4)C2)C3)n1Cc1ccco1 | -7.4 | -20.6 | 7.3 | -10.3 | 0.5 | -2.5
O=C(Nc1ccc2oc(-c3cccc4ccccc34)nc2c1)c1ncn[nH]1 | -54.4 | -23.6 | 52.5* | -8.6 | 3.9 | 0.9
Cc1nc2ccc(S(=O)(=O)NCC(=O)NCc3ccc4c(c3)OCO4)cc2s1 | -26.8 | -9.7 | 27.2* | -10.8 | 3.8 | -4.0
CNC(=S)NNC(=O)c1cccn(Cc2ccc(Cl)cc2Cl)c1=O | -52.7 | -1.5 | 53.8* | 1.1 | 0.1 | -5.4
Cc1ccc(S(=O)(=O)/N=C(\CN2CCCCC2)N2CCOCC2)cc1 | -3.0 | -1.1 | 0.6 | -5.4 | -1.9 | 7.1
CCOC(=O)c1c(N2C(=O)C3C4C=CC(O4)C3C2=O)sc2c1CCCC2 (centres undefined) | -3.5 | 7.0 | 5.7 | 0.5 | 0.1 | -2.8
CCOC(=O)C1CCN(CC(O)COc2ccc(C(C)(C)C)cc2)CC1 (centres undefined) | 0.2 | -10.2 | -1.2 | -2.1 | -2.6 | -3.4
SMILES | PTPN22 act | PLK1 PBD inh | LYP inh 2 | PLK1 inh | FAK inh | EphB4 antag
Cc1ccc(C(=O)Nc2nnc(-c3ccc(C(C)(C)C)cc3)s2)cc1 | 4.0 | -9.2 | -5.8 | -129.1 | -3.8 | -2.9
CCC(=O)c1cc(F)c(N2CCN(S(=O)(=O)c3ccc(C)cc3)CC2)cc1C | 10.5 | 13.5 | -13.3 | -16.6 | 0.1 | -5.4
CCOC(=O)C1CCN(C(=O)CS(=O)Cc2nc(-c3ccc(C)cc3)oc2C)CC1 (centres undefined) | -2.4 | -18.4 | -0.4 | -8.2 | -1.5 | -4.1
Cc1ccc(-n2ncc3c(=O)n(CC(=O)N4CCCCCC4)cnc32)cc1 | 6.6 | -24.5 | -7.8 | 4.0 | 7.2 | 15.9*
CC(=O)c1ccc(OCC(O)CN2CCN(Cc3ccccc3)CC2)cc1 (centres undefined) | / | 0.3 | / | 65.2* | 0.0 | 0.3
Cc1sc2nc(CN(Cc3cccs3)C(=O)NC3CCCCC3)[nH]c(=O)c2c1C | -11.1 | 29.6 | 7.9 | 57.2* | -0.9 | -10.4
Cc1cc(N2CCN(c3ccccn3)CC2)n2cc(-c3ccccc3)nc2n1 | -3.0 | -11.7 | 0.6 | -3.0 | 2.9 | 15.8*
Cc1[nH]nc2c1C(c1ccsc1C)C(C#N)=C(N)O2 (centres undefined) | -2.9 | 9.9 | 3.5 | 61.5* | 1.1 | 4.8
CCOC(=O)c1ccc(NC(=O)CC2SCCNC2=O)cc1 (centres undefined) | -8.9 | 32.0 | 8.3 | -13.3 | 0.1 | -6.3
CCOC(=O)C1C(=O)Oc2ccc3ccccc3c2C1C1CCOC1=O (centres undefined) | / | 10.5 | / | 63.2* | 0.9 | -1.5
Cc1cccc2[nH]c3c(N4CCC5(CC4)OCCO5)ncnc3c12 | 9.1 | -14.5 | -5.4 | -10.1 | 6.2 | 12.2
COCCn1c(C2CCCCC2)nc2sc3ccccc3c(=O)c2c1=O | -4.3 | -9.3 | 1.2 | 8.2 | 2.8 | 5.4
COc1ccccc1NC(=O)CSc1nnc(-c2ccccc2)o1 | / | -7.6 | / | 58.1* | 4.6 | 3.0
CC1CCN(S(=O)(=O)c2cc(Br)cc(C(=O)NC3=NCCS3)c2)CC1 | -8.9 | 4.1 | 6.1 | -11.7 | 7.8 | 16.7*
c1nc(N2CCOCC2)c2[nH]cnc2n1 | -3.9 | 0.6 | 2.3 | 63.0* | 6.8 | 0.2
CSc1nc2ccc(Cl)cc2[nH]1 | 0.4 | -0.3 | -0.8 | -12.6 | 1.2 | 3.8
Cc1ccc(-c2nc(C3CCCN(S(=O)(=O)c4ccc(C)cc4)C3)no2)cc1 (centres undefined) | / | -27.9 | / | 67.0* | -10.8 | -7.6
CCOC(=O)c1ccc(S(=O)(=O)Nc2ccc3cn[nH]c3c2)cc1 | -8.7 | -3.5 | 5.5 | 14.8 | -2.7 | -0.1
CCn1ncc(Br)c1C(=O)Nc1ccc(F)cc1F | 5.9 | -11.3 | -9.7 | -6.8 | -2.8 | -3.2
O=C1C(=O)N(CCO)C(c2ccccc2)/C1=C(\O)c1ccccc1 (centres undefined) | / | -8.1 | / | 54.6* | 4.3 | -0.3
Cc1ccc(S(=O)(=O)NC2CCCC(C(=O)O)C2)cc1 (centres undefined) | -1.5 | -3.1 | -1.0 | -4.2 | 1.1 | -4.2
COc1cccc(OC)c1-c1nn2c(-c3cc(-c4ccccc4)n[nH]3)nnc2s1 | -38.7 | 3.2 | 37.5* | -12.4 | -239.7 | 62.5*
CCOc1ccc(-n2c(SCC(=O)Nc3cc(C)on3)nnc2-c2c[nH]c3ccccc23)cc1 | -0.9 | -12.7 | 1.2 | -10.0 | -0.1 | 0.9
Cc1ccc(-c2nc(CS(=O)CC(=O)NC3CCC(C)CC3)c(C)o2)cc1 (centres undefined) | / | 13.7 | / | 64.7* | 5.4 | 1.4
O=C(c1cc2ccccc2cc1OCC(O)CN1CCCCC1)N1CCCCC1 (centres undefined) | / | 7.7 | / | 66.0* | -1.2 | 2.5
